Experimental data as given in PubChem BioAssay AID449762 (Southern Research Specialized Biocontainment Screening …, 2010).
Out of some 330,000 compounds screened, about 1,900 (0.58%) were called active. About 4% were inconclusive and are not listed. A selection follows. Potency and affinity values are given separately. Values without a mark were called inactive. No stated cut-off is given here; in the data, inconclusive means inhibition above about 70% without an active follow-up result; inactive means below that.

assay: M. tuberculosis growth inhibition, HTS (AID 449762);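 further: bacterial growth assessed after seven days of incubation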; conditions: M. tuberculosis H37Rv growth inhibition, 7H9 media; at 25 µM; active compounds read high

Row | Structure (SMILES) | inhibition [%]
1 | Cc1ccc(S(=O)(=O)NCCCCCC(=O)Nc2c(C)n(C)n(-c3ccccc3)c2=O)cc1 | -4.12
2 | CCCCN(C(=O)c1c(C)noc1C)c1c(N)n(CCC)c(=O)[nH]c1=O | -2.29
3 | Cc1ccc(/C=C/C(=O)Nc2ccc(S(=O)(=O)Nc3onc(C)c3C)cc2)cc1 | -4.61
4 | COCCCNC(=O)/C(C#N)=C/c1c(N2CCN(c3ccccc3)CC2)nc2c(C)cccn2c1=O | 4.49
5 | COCCNC(=O)/C(C#N)=C/c1c(N2CCN(c3cccc(Cl)c3)CC2)nc2c(C)cccn2c1=O | 8.89
6 | CCOc1ccc(NC(=O)/C(=C\c2ccc(OC(C)=O)c(OC)c2)NC(C)=O)cc1 | 4.59
7 | Cc1ccc(-c2nc(CS(=O)CC(=O)NCCN3CCCCC3C)c(C)o2)cc1 (stereo not given) | -3.03
8 | CC(C)c1ccc(/C=C2\CC/C(=C\C=N\N(C)C)C2=O)cc1 | -3.15
9 | CN(C)/N=C/C=C1\CC/C(=C\c2ccc(Br)cc2)C1=O | 3.13
10 | Cc1cc(-n2nc(C)cc2C)nc(N)n1 | -2.23
11 | CCOC(=O)c1c(-c2ccc(F)cc2)csc1NC(=O)CN1C(=O)NC2(CCCCC2C)C1=O (stereo not given) | 4.04
12 | COc1ccc(/C=C/c2c(-c3ccc(OC)cc3)oc3ccccc23)cc1 | -5.2
13 | COc1ccc(/C=C/c2c(-c3ccc(OC)cc3)oc3cccnc23)cc1 | -6.31
14 | COc1ccc(C2C3=C(CC(C)(C)CC3=O)Nc3c2c(=O)n(C)c(=O)n3C)cc1OC (stereo not given) | -2.26
15 | O=C(Cc1ccc([N+](=O)[O-])cc1)NCc1ccccc1Cl | 0.6
16 | CCOC(=O)Cc1csc(NC(=O)CSc2nnc(-c3ccncc3)n2Cc2ccco2)n1 | 2.42
17 | CC(C)c1onc(C(=O)N2CCN(c3ccccc3)CC2)c1[N+](=O)[O-] | -4.37
18 | Cc1ccc(SCC(=O)OCC(=O)N(CCC#N)c2ccccc2)cc1C | 27.2
19 | Cc1ccc(N(CCC#N)C(=O)COC(=O)c2cc(C)oc2C)cc1 | -1.99
20 | CC1(c2ccc3ccccc3c2)NC(=O)N(CC(=O)N2CCN(Cc3ccccc3)CC2)C1=O (stereo not given) | -2.77
21 | Cc1cc(NC(=O)c2cccnc2)ccc1NC(=O)c1cc2ccccc2o1 | 5.9
22 | Cc1[nH]n(-c2ccccc2)c(=O)c1-c1ccccc1 | 2.82
23 | Cc1cc(-c2c(C)[nH]n(-c3ccccc3)c2=O)n(-c2ccccc2)n1 | -6.21
24 | O=C(Cc1ccc(Cl)cc1)N/N=C/c1cccc(O)c1 | 9.69

Row | Structure (SMILES) | inhibition [%]
25 | CCc1ccc(N=C2NC(=O)/C(=C/c3cc(OC)c(OC)c(OC)c3)S2)cc1 | 6.19
26 | COc1cc(/C=C2\SC(=Nc3ccc(O)cc3)NC2=O)cc(OC)c1O | 2.36
27 | COc1cccc(NC(=O)Nc2cc(C(=O)O)ccc2C)c1 | 16.4
28 | O=C(CC1(O)C(=O)N(Cc2ccccc2Cl)c2ccccc21)c1ccco1 (stereo not given) | 7.75
29 | CCc1cccc2c(C(=O)C(NCCOC)c3ccccc3)c[nH]c12 (stereo not given) | -0.65
30 | Cc1ccc(C(=O)Nc2cc([N+](=O)[O-])ccc2C)cc1 | 10.4
31 | CC(=O)Nc1cccc(-c2nc3ccccc3c(=O)o2)c1 | 8.2
32 | CC(C)C(=O)Nc1cccc(-c2nc3ccccc3o2)c1 | -4.29
33 | CC(C)N(C(C)C)S(=O)(=O)c1ccc(NN)nc1 | 10
34 | CCCn1c(N2CCN(C(=O)Nc3ccc(Cl)cc3)CC2)nc2ccccc21 | -1.4
35 | CCn1c(N2CCN(Cc3ccc([N+](=O)[O-])cc3)CC2)nc2ccccc21 | 2.71
36 | CC1CC1C(=O)OCC(=O)NC(=O)c1ccc(C(C)(C)C)cc1 (stereo not given) | 4.17
37 | CC1C(C#N)=C(SCC(N)=O)NC2=C1C(=O)CC(C)(C)C2 (stereo not given) | 0.02
38 | CC(=O)NNC(=O)CCn1nnc(-c2ccc(Cl)cc2)n1 | 0.1
39 | COC(=O)c1nnn(CC(=O)NC(=O)Nc2cccc(C)c2C)c1C(=O)OC | -2.49
40 | CCc1cc(C(N)=S)ccn1 | 40.1
41 | CCc1ccc(C(N)=S)cc1 | 40.3
42 | CCOC(=O)c1[nH]c2ccc(F)cc2c1NC(=O)CCN1CCOCC1 | 7.04
43 | CCOc1ccccc1-c1nc(SCC(=O)O)n[nH]1 | 2.12
44 | CCC(=O)c1c[nH]c(C(=O)NCc2cccc(C(F)(F)F)c2)c1 | 3.92
45 | CCN1CC=C(c2c[nH]c3ccccc23)CC1 | 4.32
46 | C1=C(c2c[nH]c3ccccc23)CCN(Cc2ccccc2)C1 | 8.31
47 | Cc1ccc(S(=O)(=O)Nc2ccc(N=Nc3ccc(O)cc3)cc2)cc1 | 7.49
48 | Cc1cc(=O)oc2cc(NC(=O)C(C)Oc3cccc(Cl)c3)ccc12 (stereo not given) | 4

Row | Structure (SMILES) | inhibition [%]
49 | CCOC(=O)c1c(C)[nH]c(C(=O)COC(=O)c2ccc(O)cc2)c1C | -6.58
50 | OC(CN1CCCCC1)Cn1c2ccccc2c2ccccc21 (stereo not given) | 8.7
51 | O=c1c2ccccc2n(CC(O)CN2CCCCC2)c2ccccc12 (stereo not given) | -4.66
52 | CC(C)(C)OC(=O)N[C@@H](Cc1ccccc1)C(=O)N1CCC(C(=O)NCC(=O)O)CC1 | -2.02
53 | Cc1cccc(N2CCN(C(=O)CCCn3c(=O)[nH]c4ccsc4c3=O)CC2C)c1 (stereo not given) | 6.71
54 | CCn1nc(C)cc1C(=O)N1CCCC(C(=O)c2ccc3ccccc3c2)C1 (stereo not given) | 0.73
55 | CCc1ccc2c(c1)[C@]1(C(=O)N2)[C@@H]2C(=O)N(Cc3ccccc3)C(=O)[C@@H]2[C@@H]2CCCN21 | -2.59
56 | COc1cccc(C(=O)N/N=c2\sc3ccccc3n2C)c1 | 29.6
57 | Cc1ccc(C(=O)N/N=c2\sc3ccccc3n2C)cc1 | 10.5
58 | Cc1ccc(S(=O)(=O)N2CCOCC2)cc1C(=O)NC(=S)N1CC(C)OC(C)C1 (stereo not given) | -0.86
59 | O=C(N/N=C\c1ccc(Cl)s1)c1cccs1 | 63.3
60 | Cc1ccc(/C=N/NC(=O)c2cccs2)s1 | 43
61 | CC1(C)CC(=O)C=C(c2cccc(Br)c2)C1 | -4.12
62 | COc1cc(-c2nnc(SCC(=O)Nc3ccc(C(=O)O)cc3)o2)cc(OC)c1OC | -0.72
63 | COc1cc(NC(=O)C2CCN(S(=O)(=O)c3ccc(N4CCCC4=O)cc3)CC2)cc(OC)c1 | 8.33
64 | C=CCNC(=O)N1CCC(c2nc3ccccc3s2)CC1 | -8.35
65 | S=C(NCCN1CCOCC1)N/N=C/c1ccccc1 | -4.03
66 | Oc1cccc(/C=N/NC(=S)NCCN2CCOCC2)c1O | -1.62
67 | CCCn1c(SCC(=O)Nc2ccc(S(=O)(=O)N(C)C)cc2)n[nH]c1=O | -9.52
68 | CCn1c(SCC(=O)Nc2ccc3c(c2)OCO3)nnc1C(C)C | -4.67
69 | COc1ccc(C2=NN(C(=O)COC(=O)c3ccc(NC(=O)CC#N)cc3)C(c3ccco3)C2)cc1 (stereo not given) | -7.88
70 | COc1ccc(C2CC(c3ccccc3)=NN2C(=O)COC(=O)c2ccc(S(C)(=O)=O)cc2)cc1 (stereo not given) | 1.53
71 | Cc1cccc(-n2c(-c3csc4ccccc34)n[nH]c2=S)c1 | 2.9
72 | CC(=O)Nc1nonc1NC(=O)CSc1ccccn1 | -2.12

Row | Structure (SMILES) | inhibition [%]
73 | Cc1nonc1NC(=O)CSc1ccccn1 | 2.01
74 | CN1C(=O)c2ccccc2N(C)C1c1cccc(O)c1 (stereo not given) | 0.25
75 | O=C(CN1C(=O)c2cccc3cccc1c23)NCc1ccccn1 | -1.94
76 | COc1ccc(S(=O)(=O)Nc2cccc(S(=O)(=O)N3CCCC3)c2)cc1OC | -4.75
77 | CCOC(=O)CCCNC(=O)COC(=O)c1ccc(O)cc1 | -6.12
78 | CCOC(=O)CCCNC(=O)COC(=O)c1cc(C)cc(C)c1 | -0.59
79 | COc1cc(NS(=O)(=O)c2c(C)[nH]c(C)c2C(=O)N2CCCCC2)cc(OC)c1OC | 7.96
80 | COc1ccccc1C(=O)N/C(N)=N/c1nc2ccccc2o1 | 0.95
81 | O=C(NC(=Nc1nc2ccccc2o1)NC(=O)c1ccccc1)c1ccccc1 | 3.54
82 | CCC(=O)N(Cc1ccco1)Cc1cc2cc3c(cc2[nH]c1=O)OCO3 | 3.54
83 | S=C(NCCc1ccccc1)N1CCN(C23CC4CC(CC(C4)C2)C3)CC1 | 7.41
84 | CCN1CCN(C2CCCCC2NS(=O)(=O)c2ccccc2)CC1 (stereo not given) | -5.99
85 | Cc1c(C(=O)Nc2nc3ccccc3[nH]2)oc2ccc(Br)cc12 | 64.1
86 | COc1ccc2oc(C(=O)Nc3nc4ccccc4[nH]3)c(C)c2c1 | 25.6
87 | Cc1ccc(C(=O)Cn2c(-c3ccccc3)noc2=O)cc1 | 2.22
88 | CCC(C)(C)NC(=O)Cn1c(-c2ccc(C)cc2)noc1=O | -4.07
89 | Cn1ccc(-c2ccccc2)c(C#N)c1=O | -0.87
90 | Cc1ccc2nc(SCC(=O)NCC3CCCO3)c(C#N)cc2c1 (stereo not given) | 9.97
91 | Clc1ccccc1OCCCCn1ccnc1 | -6.48
92 | Cc1ccccc1OCCCCCn1ccnc1 | -16.2
93 | COc1ccccc1NC(=O)C(C)OC(=O)/C(=C/c1ccccc1)NC(C)=O (stereo not given) | 5.35
94 | O=C(Nc1ccc2c(c1)OCO2)c1ccc(Br)s1 | 65
95 | O=C(Nc1ccc2c(c1)OCO2)c1cccs1 | -1.92
